# Test results as given in ChEMBL document CHEMBL3988442, “University of Dundee, Small-Polar-MMV Screening Library” (2021).
# In all, about 48,000 compounds went through this assay and about 13,000 (27%) showed an effect of 50% or more. Some of the results follow.
# System: Wolbachia pipientis
# Experiment: Anti-Wolbachia Cell-Based Screen
# Type: functional
# Design: scale not given: in the data most compounds retested in dose-response had high values
# Settings: 5 µM
row,Compound,Percent Effect
1,CNC(=O)C(C)(C)CNC(=O)Nc1cc(C)ccn1,-2.642%
2,Cc1cc(N2CCC(N(C)C(=O)Nc3ccccc3)CC2)nc(C)n1,1.821%
3,NC(=O)c1c[nH]nc1NC(=O)c1ccc(Cl)cc1,91.07%
4,Cc1cc(C(=O)N2CCS(=O)(=O)CC2)c(C)o1,128.6%
5,Cc1nc(CN2CC(CCCc3ccccn3)(C(=O)N(C)C)C2)co1,55.58%
6,CCc1n[nH]c(C(=O)N2CCC3(CCCN(CCOC)C3=O)C2)c1C (centres undefined),116.4%
7,Cc1ccc(C)c(CSc2nnc(C(N)C(C)C)o2)c1.Cl (centres undefined),129.6%
8,CN(Cc1noc2c1CCCC2)C(=O)Cn1c(=O)cnc2ccccc21,5.556%
9,Cc1cc(C(=O)N2CCC3(CC2)C(=O)NCCN3CC(C)C)c(C)o1,4.806%
10,COc1ccc(C2(NCc3c(C)nc4c(C)cccn34)CCCC2)cc1.O=C(O)CC(O)(CC(=O)O)C(=O)O,147.1%
11,Cc1cc(C)cc(CCC(=O)NC(C)c2nnn[nH]2)c1 (centres undefined),-2.993%
12,c1ccc(C2CN(C3CC3)CC3(CCN(Cc4ncc[nH]4)CC3)C2)cc1 (centres undefined),-18.37%
13,O=C(Cc1ccccc1C(F)(F)F)N1CCC2(CC1)[C@H](O)C[C@@H]2O,113.5%
14,Cc1cc(C(=O)NCCCn2nccc2C2CC2)c(=O)[nH]c1C,-16.3%
15,CCc1ccccc1NC(=O)c1cccc(N(C)S(C)(=O)=O)c1C,92%
16,Cc1cc(CN2CCC3(CC2)CC(C(=O)O)N(C(=O)C2CC2)C3)oc1C (centres undefined),-10.16%
17,CC(C)SCCn1ccc2[nH]c(=O)c(C#N)cc2c1=O,-14.16%
18,Cc1cnc(C(=O)N2CCN(Cc3csc(C)n3)CC2)cn1,75.58%
19,Cc1nc[nH]c1-c1nccn1CCN1CCCOC1=O,97.83%
20,Cc1cnn(CC2CCCN2C(=O)c2cc(C)no2)c1 (centres undefined),3.618%
21,CCN1CC2(CCN(C(=O)C(C)Oc3ccc(F)cc3Cl)CC2)CC1=O (centres undefined),-0.3825%
22,CC(C)CS(=O)(=O)CC(=O)NC(C)c1nnc2n1CCC2 (centres undefined),85.29%

row,Compound,Percent Effect
1,NC(=O)N1Cc2nccn2CC(Cn2ncccc2=O)C1 (centres undefined),106.3%
2,CCN(C(=O)Cc1ccc(NC(=O)NC2CC2)cc1)c1ccccc1,-0.9902%
3,Cc1nc(C)c(CC(=O)Nc2nnc(C)s2)c(=O)[nH]1,-6.123%
4,O=C(Cn1cccn1)N1CCc2[nH]nc(-c3ccc4c(c3)OCO4)c2C1,1.932%
5,COCCO[C@H]1COCCN(Cc2ccc(OC)cc2)C1,-5.552%
6,N#Cc1cc2c(nc1SCc1cc(O)nc(O)n1)CCCCC2,128.9%
7,O=C(NCCc1nnc2n1CCC2)N1CCC2(CCCCC2)C1,-5.882%
8,CC(C)Nc1nc2c(c(NC3CC3)n1)CCN(C1CCOCC1)CC2,-24.37%
9,c1ccc(CCCn2cc(-c3nc(CN4CCOCC4)no3)nn2)cc1,-30.42%
10,O=C(Cc1cccc(F)c1F)NS(=O)(=O)c1ccc(Cl)cc1F,16.65%
11,O=C(CSC1=NS(=O)(=O)c2cc(F)ccc2N1)Nc1ccc(Cl)c(Cl)c1,112.6%
12,CO[C@@H]1CCN(S(=O)(=O)c2cccs2)[C@H]1Cc1cccnc1.O=C(O)C(F)(F)F,5.775%
13,OC(CN(Cc1ccccc1)Cc1cccnc1)c1cccs1 (centres undefined),-7.082%
14,COc1ccnc(CN2CC(=O)N(c3ccc(C)cc3)CC2C)c1OC (centres undefined),-8.096%
15,Cc1ccc2nc(CN(Cc3ccc(C)o3)C(C)C)cc(=O)n2c1,-6.244%
16,CC(O)CNC(=O)NCc1cccnc1OC1CCCC1 (centres undefined),3.42%
17,Cc1nccn1CC1CCCN1S(=O)(=O)Cc1ccccc1F (centres undefined),-7.214%
18,CC(=O)N1CC(=O)N(c2cnn(C)c2)CC12CCN(Cc1ccoc1)C2 (centres undefined),-11.13%
19,COc1ccc2c(c1)CCCN2C(=O)NCCc1cnn(C)c1,-4.065%
20,c1ccc(CCCN2CCCC(Nc3cnc4ccccc4n3)C2)cc1 (centres undefined),45.74%
21,CCSCCC(=O)NCCn1nc2ccccn2c1=O,-5.498%
22,CC(C)CN1CC(C(=O)NCc2cccnc2-n2cccn2)CC1=O (centres undefined),126%

row,Compound,Percent Effect
1,Cc1noc(C)c1CNC(=O)N1CCC(C(O)c2ccccc2)CC1 (centres undefined),-2.263%
2,Cc1nn(CC(=O)N2CCC3(CN(C)C(=O)O3)C2)c(=O)c2ccccc12 (centres undefined),94.98%
3,O=C(NCC1(O)CCSC1)c1cccc(-n2cccn2)c1 (centres undefined),105.6%
4,CC(=O)Nc1ccc(Oc2cccc(CN3CCCC3)c2)cc1,-8.686%
5,CNC(=O)c1ccc2c(OC)n(C)nc2c1,2.989%
6,Cc1nc(C)n(CC2CCCCN2CCC(=O)Nc2cc(C)on2)n1 (centres undefined),5.676%
7,CCc1nc(CN(C)Cc2nnc(-c3cccs3)o2)cs1,-11.05%
8,CCCN1CCC(N(C)C(=O)c2cc(C)nc3cc(F)ccc23)CC1,11.04%
9,Cc1nn(C)c(C)c1CCn1cncc1-c1ccc2c(c1)CC(C)N2C.Cl (centres undefined),101.8%
10,Cc1ccc(F)cc1C(=O)N1C[C@@H](CN2CCOCC2)[C@@H](CO)C1,-1.252%
11,Cc1ncccc1C(=O)Nc1ccc2ccn(CCN(C)C)c2c1,-6.665%
12,Cc1ccc(NC2(C(=O)NCCCc3c(C)n[nH]c3C)CCCC2)cc1,12.56%
13,COc1cccc(C(=O)Nc2cc(CC(C)C)nn2C)c1,-2.904%
14,CC(C)NC(=O)N1CCC2(CC1)CCn1c(C3CC3)cnc12,5.233%
15,CCC(C)NS(=O)(=O)Cc1cccc(NC(=O)c2ccc[nH]2)c1 (centres undefined),-2.911%
16,c1ccc2c(N3CCOCC3)cnnc2c1,28.28%
17,Cc1ccc(-c2noc(C(C)(C)NS(C)(=O)=O)n2)cc1F,124.7%
18,c1ccc2c3c([nH]c2c1)CN(Cc1cc2n(n1)CCNC2)CC3,-25.6%
19,CCN1CCN(C2CCN(Cc3nc4ccccc4o3)CC2)C1=O,-0.2621%
20,Cc1nc(C)n(CC2CCCN(CCC(=O)N3CCOCC3)C2)n1 (centres undefined),132.9%
